These results are taken from PubChem BioAssay (Tox21).

The structures appear in SMILES notation. Several values for one entry are separate records, joined by “and”; a condition that tells them apart may be missing. Identical values can stand only once. Records with an inconclusive call do not appear. Some structures have more than one record in an assay (separate samples or runs), and their calls can disagree. Activity calls are given as the source filed them. Unless noted, calls follow the shape of the dose curve; as a rule, active = well fitted curve in the direction sought with a large enough effect in the repeat runs; inconclusive = weak or mixed curves; inactive = no such curve, though single readings can be large; an effect the other way counts as inactive or inconclusive.

A short description of assay [1]: qHTS assay to identify small molecule antagonists of the glucocorticoid receptor (GR) signaling pathway - cell viability counter screen (AID 720693). Also: nearly all actives have a fitted effect of over 55% in size. Also: potency is read from the fitted curve at half-maximal effect. On the technique in general: In qHTS, concentration-response curves come from the screen itself.
Assay [2] is described as follows: qHTS assay for identifying genotoxic compounds that show differential cytotoxicity against isogenic chicken DT40 cell lines with known DNA damage response pathways - wild type cell line (AID 743012). Also: nearly all actives have a fitted effect of over 60% in size. Also: potency is read from the fitted curve at half-maximal effect. The essentials: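 Wild-type DT40 cells (300/well) exposed to compounds for 40 hours at 37 C/5% CO2. Viability read by CellTiter-Glo luminescence after 30 min at room temperature.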

The nature of assay [3]: qHTS assay for identifying genotoxic compounds that show differential cytotoxicity against isogenic chicken DT40 cell lines with known DNA damage response pathways - Rad54/Ku70 mutant cell line (AID 743015). Also: nearly all actives have a fitted effect of over 60% in size. Also: potency is read from the fitted curve at half-maximal effect.
Assay [4] is described as follows: qHTS assay to identify small molecule antagonists of the androgen receptor (AR) signaling pathway - cell viability counter screen (AID 743033; also: nearly all actives have a fitted effect of over 45% in size).
Assay [5] in a line: qHTS assay for identifying genotoxic compounds that show differential cytotoxicity against isogenic chicken DT40 cell lines with known DNA damage response pathways - Rev3 mutant cell line (AID 743014). Also: nearly all actives have a fitted effect of over 55% in size. Also: potency is read from the fitted curve at half-maximal effect.
Assay [6] can be described thus: qHTS assay to identify small molecule antagonists of the androgen receptor (AR) signaling pathway using the MDA cell line - cell viability counter screen (AID 743041; also: nearly all actives have a fitted effect of over 45% in size; also: potency is read from the fitted curve at half-maximal effect). The essentials:
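MDA-kb2 AR-luc cells (MMTV-luciferase, AR/GR responsive) treated with compounds plus R1881 agonist for 16 h at 37C. CellTiter-Fluor added at 15.5 h; fluorescence read after 30 min in the same wells.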

Assay [7] deals with Androgen receptor (Homo sapiens) (UniProt P10275). As to the kind of experiment: qHTS assay to identify small molecule antagonists of the androgen receptor (AR) signaling pathway (AID 743035; active = well fitted inhibition curve with a large enough effect in the signal ratio in the repeat runs, not every such curve was filed as active; the % refers to the signal ratio; also: potency is read from the fitted curve at half-maximal effect). Put shortly:
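HEK293 cells stably carrying UAS-beta-lactamase reporter, 2,000/well, given compounds plus R1881 agonist and incubated 16 h at 37C. LiveBLAzer B/G FRET substrate then added for 2 h at room temperature before fluorescence reading.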

Assay [8] shares this target. The assay is described as follows: qHTS assay to identify small molecule agonists of the androgen receptor (AR) signaling pathway (AID 743036; active = well fitted activation curve with a large enough effect in the signal ratio in the repeat runs, with a control signal flat, not every such curve was filed as active; the % refers to the signal ratio). Put shortly:
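Quantitative HTS of the Tox21 10K library in HEK293 cells bearing a stably integrated UAS-controlled beta-lactamase reporter. Compound exposure lasted 16 h at 37C. Reporter activity was detected by FRET substrate fluorescence after 2 h at room temperature.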

Assay [9] shares this target. As to the kind of experiment: qHTS assay to identify small molecule agonists of the androgen receptor (AR) signaling pathway using the MDA cell line (AID 743040; also: nearly all actives have a fitted effect of over 20% in size). The essentials:
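MDA-kb2 breast carcinoma cells carrying MMTV-luciferase (responsive to AR and GR), plated 5 h then treated 16 h with compounds at 37C, 0% CO2. Read-out was ONE-Glo luminescence after 30 min at room temperature.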

Assay [10] shares this target. As to the kind of experiment: qHTS assay to identify small molecule antagonists of the androgen receptor (AR) signaling pathway using the MDA cell line (AID 743042; also: nearly all actives have a fitted effect of over 55% in size). The essentials:
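MDA-kb2 breast carcinoma cells carrying MMTV-luciferase (AR/GR responsive) were co-treated with compounds and the agonist R1881 for 16 h at 37C. Inhibition read as ONE-Glo luminescence; CellTiter-Fluor fluorescence measured in parallel for cytotoxicity.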
% is scaled to controls: 0 for no effect and ±100 for the full control effect.

Chain of Androgen receptor (Homo sapiens) (P10275 whole entry, looked up): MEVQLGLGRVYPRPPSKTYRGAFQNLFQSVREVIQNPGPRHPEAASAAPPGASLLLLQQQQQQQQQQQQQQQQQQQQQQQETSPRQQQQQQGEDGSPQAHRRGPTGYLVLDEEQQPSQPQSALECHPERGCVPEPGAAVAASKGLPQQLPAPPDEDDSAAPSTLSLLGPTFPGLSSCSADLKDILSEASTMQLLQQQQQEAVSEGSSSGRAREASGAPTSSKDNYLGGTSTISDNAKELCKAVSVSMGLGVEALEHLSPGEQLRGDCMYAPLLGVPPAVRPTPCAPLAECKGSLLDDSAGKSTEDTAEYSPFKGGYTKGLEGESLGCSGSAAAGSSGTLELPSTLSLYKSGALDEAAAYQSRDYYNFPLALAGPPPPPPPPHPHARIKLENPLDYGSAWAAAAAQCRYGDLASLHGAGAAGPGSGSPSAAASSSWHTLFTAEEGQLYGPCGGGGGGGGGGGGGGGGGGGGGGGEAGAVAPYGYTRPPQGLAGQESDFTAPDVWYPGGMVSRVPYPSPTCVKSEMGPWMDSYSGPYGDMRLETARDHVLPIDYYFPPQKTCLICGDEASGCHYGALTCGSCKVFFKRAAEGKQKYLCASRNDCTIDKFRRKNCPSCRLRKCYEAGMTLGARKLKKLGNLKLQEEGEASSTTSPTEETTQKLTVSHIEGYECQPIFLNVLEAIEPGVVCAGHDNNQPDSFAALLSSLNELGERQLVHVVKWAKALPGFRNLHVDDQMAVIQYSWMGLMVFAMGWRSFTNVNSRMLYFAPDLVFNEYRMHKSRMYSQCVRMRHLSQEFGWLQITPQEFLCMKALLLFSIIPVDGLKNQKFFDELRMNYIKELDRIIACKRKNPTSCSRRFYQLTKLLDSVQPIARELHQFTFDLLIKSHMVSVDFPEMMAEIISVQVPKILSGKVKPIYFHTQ

For `C=CC(=O)NC(C)(C)CS(=O)(=O)O`, the Potency result in assay [1], in assay [2] and in assay [3] was “inactive” throughout. For the same compound, the result in assay [4] was inactive.
As for `C[C@]12C=CC(=O)C=C1CC[C@@H]1[C@@H]2C(=O)C[C@@]2(C)[C@H]1CC[C@]2(O)C(=O)CO`, the Potency result in assay [1], in assay [2] and in [3] was “inactive” each time. Also, the compound was called inactive in [4].
Regarding `CC(C)(C)NCC(O)c1ccc(O)c(CO)c1` (stereo not given), the Potency entry in assay [1], in [2] and in assay [3] was “inactive” throughout. Further, the compound was classed as inactive in [4].
For `CC(C)Cc1ccc(C(C)C(=O)O)cc1` (stereo not given), the Potency result in assay [1], in [2], in assay [5], in assay [3] and in assay [6] was “inactive” each time. For the same compound, in assay [4], the call was inactive.
In the case of `CCc1cc(C(N)=S)ccn1`, the Potency entry in [1], in assay [2] and in [3] was “inactive” each time. The outcome in [4] was inactive.
`CCCCCCCC(=O)OCC(O)CO` (stereo not given): the Potency entry in assay [1], in assay [2] and in assay [3] was “inactive” each time. In addition, the call in [4] was inactive.
With `NC(=O)OCC(COC(N)=O)c1ccccc1`, the Potency entry in assay [1], in assay [2], in assay [3], in assay [7], in assay [9] and in assay [6] was “inactive” each time. The Potency result in [10] was “inactive”. The outcome in assay [4] and in [8] was inactive.
`COc1ccc(O)cc1`: the Potency entry in [1], in assay [2], in [3], in [7], in assay [9] and in [10] was “inactive” in each case. For the same compound, the call in [4] and in [8] was inactive.
In the case of `c1ccc2[nH]c(-c3cscn3)nc2c1`, the Potency entry in assay [1], in assay [7], in [9], in assay [6] and in [10] was “inactive” throughout. The Potency entry in assay [2] was “inactive and 69 µM (active)”; in assay [3], “inactive and 48.6 µM (active)”. The outcome in assay [4] and in [8] was inactive.
Regarding `CCCCCCCCCCCCCCCCCC(=O)OCC(O)CO` (stereo not given), the Potency result in [1], in [2], in assay [3] and in assay [6] was “inactive” throughout. Also, in assay [4], the result was inactive.
As to `COC(=O)C1CCC(C(=O)OC)CC1` (stereo not given), the Potency entry in assay [1], in assay [2], in assay [3] and in assay [6] was “inactive” throughout. The compound was classed as inactive in [4].
Consider `CCn1cc(C(=O)O)c(=O)c2ccc(C)nc21`, for which the Potency result in [1], in [2], in assay [3] and in [6] was “inactive” in each case. In addition, the outcome in [4] was inactive.
With `CC(C)CC(C)CC(O)CC(C)C` (stereo not given), the Potency entry in assay [1], in assay [2], in assay [3] and in assay [6] was “inactive” each time. The compound was called inactive in assay [4].
With `CCOC(=O)C(C)(C)Oc1ccc(Cl)cc1`, the Potency entry in assay [1], in assay [2], in [3] and in assay [6] was “inactive” in each case. For the same compound, in [4], the call was inactive.
As to `C#C[C@]1(O)CC[C@H]2[C@@H]3CCc4cc(O)ccc4[C@H]3CC[C@@]21C`, the Potency in assay [2] is 18.8 µM (active) and 48.2 µM (active) and 13.7 µM (active); in assay [3], 21.1 µM (active) and 43 µM (active). The call in [4] was inactive. Moreover, the Potency entry in assay [6] was “inactive”.
As to `C[C@]12CC[C@@H]3c4ccc(O)cc4C[C@@H](CCCCCCCCCS(=O)CCCC(F)(F)C(F)(F)F)[C@H]3[C@@H]1CC[C@@H]2O` (stereo not given in full), the Potency result in assay [1], in assay [7], in [9] and in [10] was “inactive” throughout. The results for the Potency in [2] and in assay [3] were 8.41 µM (active) and 6.68 µM (active), respectively. For the same compound, the result in assay [4] and in assay [8] was inactive.
Regarding `C/C=C/c1ccc(O)c(OC)c1`, the Potency result in assay [1], in assay [2], in assay [3] and in [6] was “inactive” throughout. Besides, the result in assay [4] was inactive.
As to `CCCCOC(=O)CCCCCCCCC(=O)OCCCC`, the Potency entry in assay [1], in assay [2], in assay [3] and in assay [6] was “inactive” each time. The outcome in assay [4] was inactive.
Consider `O=C1CCCCCN1`, for which the Potency result in assay [1], in assay [2], in assay [3] and in assay [6] was “inactive” in each case. Further, in assay [4], the outcome was inactive.
For `CC1=NN(c2ccccc2)C(=O)C1`, the Potency result in assay [1], in assay [2], in [3] and in assay [6] was “inactive” in each case. Further, in [4], the compound was called inactive.
With `C=CCOC(=O)CC(C)C`, the Potency result in assay [1], in [2], in assay [3] and in assay [6] was “inactive” in each case. Besides, the compound was classed as inactive in assay [4].
For the compound `CC(C)=CCC/C(C)=C/CO`, the Potency entry in [1], in [2] and in assay [3] was “inactive” each time. For the same compound, the outcome in assay [4] and in assay [8] was inactive.
For `Cc1cnc(NC(=O)C2=C(O)c3ccccc3S(=O)(=O)N2C)s1`, the Potency result in [1] and in [6] was “inactive” each time. In addition, the Potency in assay [2] is 26.6 µM (active) and inactive and 6.86 µM (active); in assay [3] it was “inactive and 27.3 µM (active)”. Further, in [4], the compound was called inactive.
As to `CC1(C)O[C@@H]2[C@@H](CO[C@@]3(COS(N)(=O)=O)OC(C)(C)O[C@@H]23)O1`, the Potency entry in assay [1], in assay [2] and in [3] was “inactive” in each case. Also, the call in [4] was inactive.
As for `O=c1c(-c2ccc(O)cc2)coc2cc(O)cc(O)c12`, the Potency result in assay [1], in assay [9], in assay [6] and in assay [10] was “inactive” throughout. For the same compound, the Potency in assay [2] is 11.9 µM (active) and 30.6 µM (active); in [3] it was 11.9 µM (active) and 47.7 µM (active) and 27.3 µM (active). Further, the result in [4] was inactive.
Take `CO[C@H]1C=CO[C@@]2(C)Oc3c(C)c(O)c4c(O)c(c(/C=N/N5CCN(C)CC5)c(O)c4c3C2=O)NC(=O)/C(C)=C\C=C[C@H](C)[C@H](O)[C@@H](C)[C@@H](O)[C@@H](C)[C@H](OC(C)=O)[C@@H]1C`: the Potency result in assay [1] is “inactive”. Besides, the Potency is 21.1 µM (active) and 31 µM (active) in assay [2]; 26.6 µM (active) and 15.5 µM (active) in assay [3]; 26.6 µM (active) in assay [6]. The compound was classed as inactive in [4].
For `CC(C)(C)CC(C)(C)c1ccc(O)c(-n2nc3ccccc3n2)c1`, the Potency in [1] was 49.7 µM (active). Besides, the Potency entry in assay [2], in assay [3] and in assay [6] was “inactive” in each case. The compound was classed as inactive in [4].
Take `CN(C)Cc1cc(CN(C)C)c(O)c(CN(C)C)c1`: the Potency result in assay [1], in [2], in assay [3], in [7], in [9] and in [6] was “inactive” throughout. For the same compound, in assay [10], the Potency entry was “inactive”. Besides, the result in assay [4] and in assay [8] was inactive.
Regarding `CCOCCO`, the Potency entry in assay [1], in assay [2], in [3] and in [6] was “inactive” in each case. In assay [4], the call was inactive.
As to `NC(N)=NC(N)=NCCc1ccccc1`, the Potency entry in assay [1] is “inactive”. In addition, the Potency in [5] is 29.8 µM (active) and 17.1 µM (active) and 27.3 µM (active); in [3], 17.1 µM (active) [middle of 4 runs]. In addition, the compound was called inactive in assay [4].
`CC(=O)Oc1ccccc1C(=O)O`: the Potency entry in assay [1], in assay [2], in assay [3], in assay [7], in [9] and in [10] was “inactive” each time. For the same compound, the compound was classed as inactive in assay [4] and in [8].
In the case of `Oc1cccc(O)c1`, the Potency result in [1], in [2] and in assay [3] was “inactive” in each case. Further, the outcome in assay [4] was inactive.
Turning to `COc1cc2c(c(OC)c1OC)-c1ccc(OC)c(=O)cc1[C@@H](NC(C)=O)CC2`, the Potency entry in assay [1], in [9] and in assay [10] was “inactive” in each case. The Potency was 66.8 nM (active) and 13.5 nM (active) and 7.7 nM (active) in assay [2]; 84.1 nM (active) and 10.7 nM (active) and 7.7 nM (active) in assay [3]; 0.0601 µM (active) in assay [7]. Besides, the call in assay [4] was inactive.
`C[C@]12CC[C@@H]3c4ccc(O)cc4CC[C@H]3[C@@H]1CCC2=O`: the Potency result in assay [1] and in [6] was “inactive” throughout. Also, the result in assay [4] was inactive.
Take `NC(=O)N1c2ccccc2C=Cc2ccccc21`: the Potency entry in [1] and in [6] was “inactive” throughout. For the same compound, the Potency result in [2] was “inactive and 30.6 µM (active)”; in [3] it was “inactive and 54.5 µM (active)”. The compound was classed as inactive in [4].
Take `CCCCOCCOCCOC(C)=O`: the Potency entry in [1], in [2], in assay [3] and in assay [6] was “inactive” in each case. In addition, the compound was called inactive in [4].
